# Test results from PubChem BioAssay AID1159580 (chemical genetic matrix, 2015).
# Screen size: about 5,500 compounds; about 2,000 (36%) were called active. Not shown: some 18% with an inconclusive outcome. Some of the results follow. Unmarked numbers belong to inactive results. No stated cut-off is given here; in the data, active means normalized growth mostly below about 0.91 (no sharp cut-off); inconclusive means no clear call, values can overlap the other calls; inactive means mostly above about 0.92.
# Assay: chemical genetic growth profiling, strain panel (AID 1159580);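 further: tested at 20 µM; growth read once vehicle control cultures reached saturation at 30 °C; 1 = growth at the plate median or of vehicle wells; lower values mean less growth of the strain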
# Conditions: growth OD
# [1] = S. cerevisiae deletion strains, locus YAL013W, strain DEP1, active compounds read low
# [2] = S. cerevisiae deletion strains, locus YBR229C, strain ROT2, active compounds read low
# [3] = S. cerevisiae deletion strains, locus YDL101C, strain DUN1, active compounds read low
# [4] = S. cerevisiae deletion strains, locus YDR150W, strain NUM1, active compounds read low
# [5] = S. cerevisiae deletion strains, locus YEL061C, strain CIN8, active compounds read low
# [6] = S. cerevisiae deletion strains, locus YGR078C, strain PAC10, active compounds read low
# [7] = S. cerevisiae deletion strains, locus YHR030C, strain SLT2, active compounds read low
# [8] = S. cerevisiae deletion strains, locus YHR087W, strain rtc3, active compounds read low
# [9] = S. cerevisiae deletion strains, locus YJR043C, strain POL32, active compounds read low
# [10] = S. cerevisiae deletion strains, locus YJR075W, strain HOC1, active compounds read low
# [11] = S. cerevisiae deletion strains, locus YKL190W, strain CNB1, active compounds read low
# [12] = S. cerevisiae deletion strains, locus YLR039C, strain RIC1, active compounds read low
# [13] = S. cerevisiae deletion strains, locus YLR058C, strain SHM2 (second series), active compounds read low
# [14] = S. cerevisiae deletion strains, locus YLR085C, strain ARP6, active compounds read low
# [15] = S. cerevisiae deletion strains, locus YLR262C, strain YPT6, active compounds read low
# [16] = S. cerevisiae deletion strains, locus YML094W, strain GIM5, active compounds read low
# [17] = S. cerevisiae deletion strains, locus YMR219W, strain ESC1, active compounds read low
# [18] = S. cerevisiae deletion strains, locus YMR263W, strain SAP30, active compounds read low
# [19] = S. cerevisiae deletion strains, locus YMR307W, strain GAS1, active compounds read low
# [20] = S. cerevisiae deletion strains, locus YNL153C, strain GIM3, active compounds read low
# [21] = S. cerevisiae deletion strains, locus YNL298W, strain CLA4 (second series), active compounds read low
# [22] = S. cerevisiae deletion strains, locus YNL322C, strain KRE1, active compounds read low
# [23] = S. cerevisiae deletion strains, locus YNR030W, strain Alg12, active compounds read low
# [24] = S. cerevisiae deletion strains, locus YOL006C, strain TOP1, active compounds read low
# [25] = S. cerevisiae deletion strains, locus YPL055C, strain LGE1, active compounds read low
# [26] = S. cerevisiae deletion strains, locus YPL241C, strain CIN2, active compounds read low
# [27] = S. cerevisiae deletion strains, locus YPR135W, strain CTF4, active compounds read low
compound,measurement,setting,value
CN1C/C(=C\c2ccccc2Cl)C(=O)/C(=C/c2ccccc2Cl)C1,normalized growth,[1],0.953
same,normalized growth,[2],0.911 (active)
same,normalized growth,[3],0.825 (active)
same,normalized growth,[4],0.942
same,normalized growth,[5],0.699 (active)
same,normalized growth,[6],0.873 (active)
same,normalized growth,[7],0.27 (active)
same,normalized growth,[8],0.888 (active)
same,normalized growth,"S. cerevisiae deletion strains, locus YJL187C, strain SWE1, active compounds read low",0.942
same,normalized growth,[9],0.971
same,normalized growth,[10],0.831 (active)
same,normalized growth,[11],0.789 (active)
same,normalized growth,[12],0.447 (active)
same,normalized growth,[13],0.958
same,normalized growth,[14],0.462 (active)
same,normalized growth,[15],0.655 (active)
same,normalized growth,[16],0.691 (active)
same,normalized growth,[17],0.909 (active)
same,normalized growth,[18],0.937
same,normalized growth,[19],0.419 (active)
same,normalized growth,[20],0.958
same,normalized growth,[21],0.523 (active)
same,normalized growth,[22],0.957
same,normalized growth,[23],0.756 (active)
same,normalized growth,[24],0.562 (active)
same,normalized growth,[25],0.92
same,normalized growth,[26],0.676 (active)
same,normalized growth,[27],0.422 (active)
CN(C)/C=C1\C(=O)c2ccccc2N(C)S1(=O)=O,normalized growth,[1],1
same,normalized growth,[2],0.994
same,normalized growth,"S. cerevisiae deletion strains, locus YCL061C, strain MRC1, active compounds read low",0.999
same,normalized growth,[3],0.999
same,normalized growth,"S. cerevisiae deletion strains, locus YDL134C, strain PPH21, active compounds read low",0.987
same,normalized growth,[4],1.02
same,normalized growth,[5],1.01
same,normalized growth,[6],0.982
same,normalized growth,[7],0.907
same,normalized growth,[8],0.954
same,normalized growth,[9],0.989
same,normalized growth,[10],0.949
same,normalized growth,[11],1.01
same,normalized growth,[12],0.84
same,normalized growth,[13],0.983
same,normalized growth,[14],1.06
same,normalized growth,[15],0.906
same,normalized growth,[16],1.02
same,normalized growth,[17],1
same,normalized growth,[18],1
same,normalized growth,[19],0.859
same,normalized growth,[20],0.997
same,normalized growth,[21],0.97
same,normalized growth,[22],0.999
same,normalized growth,[23],0.98
same,normalized growth,[24],0.946
same,normalized growth,[25],1.13
same,normalized growth,[26],1.01
same,normalized growth,[27],0.761
same,normalized growth,"S. cerevisiae strains, strain wild type, active compounds read low",0.991
